Experimental data taken from the supplement of paper PMC10849652.
Of roughly 8,800 targets only a part is listed; those with a hit were picked by preference. About 0.5% of all pairs of compound and target were hits.

Key:
Test in all cases: log2 fold change, soluble protein after heating vs DMSO (PISA); higher = thermal stabilisation; K562 lysate, 10 uM; active = over 0.2 and 3.5 SD of the protein, either way, in both replicates (recomputed)
alvocidib = compound: CN1CC[C@H](c2c(O)cc(O)c3c(=O)cc(-c4ccccc4Cl)oc23)[C@H](O)C1 [alvocidib]
Procedure, shortened: (§1)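 Quantification was by TMTpro 16plex LC-MS/MS with equalised channel sums, applied to the supernatant after 21,000xg for 90 min. Samples were crude K562 extract at 1 mg/mL protein in PBS pH 7.4 with 1 mM MgCl2, treated with 10 μM compound for 30 min, heated for 3 min across 48°C-58°C, pooled and brought to 0.5% NP-40 at 4°C. Values are log-two fold changes in thermal stability relative to solvent controls, from duplicates.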

[1] = compound: CNc1nc(-c2ccc3c(N)n[nH]c3c2)cc(N2C[C@@H](C(=O)NC3CCCCC3)CC[C@H]2C)n1
Procedure, shortened: as §1

encorafenib = compound: COC(=O)N[C@@H](C)CNc1nccc(-c2cn(C(C)C)nc2-c2cc(Cl)cc(NS(C)(=O)=O)c2F)n1 [encorafenib]
Procedure, shortened: as §1

[2] = compound: COC(=O)[C@H](CCSC)NC(=O)C1=C(C=C(C=C1)NC[C@H](CS)N)C2=CC=CC=C2
Procedure, shortened: as §1

pictilisib = compound: CS(=O)(=O)N1CCN(Cc2cc3nc(-c4cccc5[nH]ncc45)nc(N4CCOCC4)c3s2)CC1 [pictilisib]
Procedure, shortened: as §1

[3] = compound: C[C@H](C1=CC=C(C=C1)C(=O)NC2=C3C=CNC3=NC=C2)N
Procedure, shortened: as §1

duvelisib = compound: C[C@H](Nc1ncnc2nc[nH]c12)c1cc2cccc(Cl)c2c(=O)n1-c1ccccc1 [duvelisib]
Procedure, shortened: as §1

gandotinib = compound: Cc1cc(Nc2cc(CN3CCOCC3)c3nc(C)c(Cc4ccc(Cl)cc4F)n3n2)n[nH]1 [gandotinib]
Procedure, shortened: as §1

tozasertib = compound: Cc1cc(Nc2cc(N3CCN(C)CC3)nc(Sc3ccc(NC(=O)C4CC4)cc3)n2)n[nH]1 [tozasertib]
Procedure, shortened: as §1

bafetinib = compound: Cc1ccc(NC(=O)c2ccc(CN3CC[C@H](N(C)C)C3)c(C(F)(F)F)c2)cc1Nc1nccc(-c2cncnc2)n1 [bafetinib]
Procedure, shortened: as §1

[4] = compound: Cc1cccc(CC(=O)N2CCc3c2ccc(-c2cn(C)c4ncnc(N)c24)c3F)n1
Procedure, shortened: as §1

[5] = compound: CNC(=O)C1=CC=CC=C1NC2=NC(=NC=C2Cl)NC3=C(C=C(C=C3)N4CCOCC4)OC
Procedure, shortened: as §1

defactinib = compound: CNC(=O)c1ccc(Nc2ncc(C(F)(F)F)c(NCc3nccnc3N(C)S(C)(=O)=O)n2)cc1 [defactinib]
Procedure, shortened: as §1

crizotinib = compound: C[C@@H](Oc1cc(-c2cnn(C3CCNCC3)c2)cnc1N)c1c(Cl)ccc(F)c1Cl [crizotinib]
Procedure, shortened: as §1

doramapimod = compound: Cc1ccc(-n2nc(C(C)(C)C)cc2NC(=O)Nc2ccc(OCCN3CCOCC3)c3ccccc23)cc1 [doramapimod]
Procedure, shortened: as §1

Tubastatin A = compound: CN1CCc2c(c3ccccc3n2Cc2ccc(C(=O)NO)cc2)C1 [Tubastatin A]
Procedure, shortened: as §1

alisertib = compound: COc1cc(Nc2ncc3c(n2)-c2ccc(Cl)cc2C(c2c(F)cccc2OC)=NC3)ccc1C(=O)O [alisertib]
Procedure, shortened: as §1

[6] = compound: COc1cc2nc(-c3cc(F)ccc3O)nc(N[C@@H]3CNC[C@H]3C(C)(C)O)c2cc1OC
Procedure, shortened: as §1

gefitinib = compound: COc1cc2ncnc(Nc3ccc(F)c(Cl)c3)c2cc1OCCCN1CCOCC1 [gefitinib]
Procedure, shortened: as §1

lapatinib = compound: CS(=O)(=O)CCNCc1ccc(-c2ccc3ncnc(Nc4ccc(OCc5cccc(F)c5)c(Cl)c4)c3c2)o1 [lapatinib]
Procedure, shortened: as §1

Measured: log2 fold change

RALGAPB isoform 3 (UniProt Q86X10)
inactive: alvocidib 0.161 | [1] 0.064 | encorafenib 0.073 | [2] 0.107 | pictilisib -0.018 | [3] -0.04 | duvelisib -0.396 | gandotinib -0.33 | tozasertib 0.027 | bafetinib -0.255 | [4] -0.026

SEMA4G isoform 2 (UniProt Q9NTN9)
Sequence of UniProt Q9NTN9 (Q9NTN9 whole entry, looked up): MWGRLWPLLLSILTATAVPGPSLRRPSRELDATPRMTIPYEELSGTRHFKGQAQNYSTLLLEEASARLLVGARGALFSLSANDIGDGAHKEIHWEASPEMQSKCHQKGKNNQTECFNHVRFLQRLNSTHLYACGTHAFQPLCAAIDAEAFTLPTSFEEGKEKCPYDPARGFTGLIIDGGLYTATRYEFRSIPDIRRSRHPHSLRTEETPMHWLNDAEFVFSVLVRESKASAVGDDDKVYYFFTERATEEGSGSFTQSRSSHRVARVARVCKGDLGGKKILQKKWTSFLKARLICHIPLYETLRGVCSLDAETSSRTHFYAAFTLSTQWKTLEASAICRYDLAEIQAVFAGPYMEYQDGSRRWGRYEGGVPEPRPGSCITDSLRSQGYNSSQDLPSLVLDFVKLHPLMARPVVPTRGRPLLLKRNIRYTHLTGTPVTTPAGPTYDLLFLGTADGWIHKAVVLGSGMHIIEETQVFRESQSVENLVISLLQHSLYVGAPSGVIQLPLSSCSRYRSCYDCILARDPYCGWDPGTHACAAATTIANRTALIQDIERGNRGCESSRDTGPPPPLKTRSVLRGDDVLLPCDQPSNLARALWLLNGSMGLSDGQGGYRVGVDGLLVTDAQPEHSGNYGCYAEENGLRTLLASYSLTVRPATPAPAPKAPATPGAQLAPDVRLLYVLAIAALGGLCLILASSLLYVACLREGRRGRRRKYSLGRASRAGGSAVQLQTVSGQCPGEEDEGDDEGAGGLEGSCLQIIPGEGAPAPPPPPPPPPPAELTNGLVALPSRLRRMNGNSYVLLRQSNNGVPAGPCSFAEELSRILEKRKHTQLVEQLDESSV
inactive: alvocidib -0.116 | [5] 0.122 | defactinib -0.047 | [1] 0.143 | encorafenib -0.193 | [2] 0.215 | crizotinib -0.084 | [3] 0.036 | duvelisib -0.294 | gandotinib 0.019 | tozasertib 0.082 | doramapimod -0.053 | [4] -0.024

RAD54L (UniProt Q92698)
Sequence of UniProt Q92698 (Q92698 whole entry, looked up): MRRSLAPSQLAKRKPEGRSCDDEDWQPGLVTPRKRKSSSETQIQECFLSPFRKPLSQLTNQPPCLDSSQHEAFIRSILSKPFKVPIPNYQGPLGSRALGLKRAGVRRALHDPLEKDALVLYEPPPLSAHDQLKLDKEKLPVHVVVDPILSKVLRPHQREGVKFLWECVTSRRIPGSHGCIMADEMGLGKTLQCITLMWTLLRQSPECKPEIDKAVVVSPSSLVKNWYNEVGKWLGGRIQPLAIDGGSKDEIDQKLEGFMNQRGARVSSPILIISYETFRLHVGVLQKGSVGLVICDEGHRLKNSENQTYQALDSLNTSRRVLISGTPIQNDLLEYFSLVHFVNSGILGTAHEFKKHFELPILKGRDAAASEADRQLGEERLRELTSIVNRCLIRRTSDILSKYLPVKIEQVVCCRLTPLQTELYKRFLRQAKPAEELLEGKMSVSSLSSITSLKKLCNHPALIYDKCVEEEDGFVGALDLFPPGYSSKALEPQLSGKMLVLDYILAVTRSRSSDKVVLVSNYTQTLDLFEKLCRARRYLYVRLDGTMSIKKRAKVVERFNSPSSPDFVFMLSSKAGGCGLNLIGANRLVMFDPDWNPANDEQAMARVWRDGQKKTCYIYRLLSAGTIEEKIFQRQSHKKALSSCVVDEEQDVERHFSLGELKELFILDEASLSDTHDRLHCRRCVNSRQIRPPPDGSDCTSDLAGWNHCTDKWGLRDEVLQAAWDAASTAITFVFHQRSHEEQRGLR
active: [3] -1.75
inactive: alvocidib -0.673 | Tubastatin A 0 | [5] 0.013 | [1] -0.132 | alisertib -0.022 | [6] -0.041 | gefitinib 0 | lapatinib -0.029 | pictilisib 0.029 | duvelisib 0.109 | gandotinib 0.454 | bafetinib -0.185 | [4] 0.617

RUFY2 isoform 1 (UniProt Q8WXA3)
Sequence of UniProt Q8WXA3 (Q8WXA3 whole entry, looked up): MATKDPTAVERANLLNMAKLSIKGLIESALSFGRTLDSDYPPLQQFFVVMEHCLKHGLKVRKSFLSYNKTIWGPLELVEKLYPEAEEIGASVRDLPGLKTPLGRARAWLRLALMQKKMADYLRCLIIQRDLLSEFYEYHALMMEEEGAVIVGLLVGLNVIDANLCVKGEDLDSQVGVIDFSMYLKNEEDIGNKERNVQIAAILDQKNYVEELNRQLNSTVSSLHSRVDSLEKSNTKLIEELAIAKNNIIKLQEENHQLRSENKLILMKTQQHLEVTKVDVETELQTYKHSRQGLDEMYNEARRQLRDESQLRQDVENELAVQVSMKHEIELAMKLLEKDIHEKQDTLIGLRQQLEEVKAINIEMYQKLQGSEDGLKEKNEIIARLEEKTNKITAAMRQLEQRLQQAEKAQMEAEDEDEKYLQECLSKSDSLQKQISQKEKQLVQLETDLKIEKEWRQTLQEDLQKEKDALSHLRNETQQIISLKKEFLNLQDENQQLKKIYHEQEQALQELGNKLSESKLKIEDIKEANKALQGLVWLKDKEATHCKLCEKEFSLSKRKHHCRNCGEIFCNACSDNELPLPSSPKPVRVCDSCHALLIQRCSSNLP
active: pictilisib -0.533
inactive: alvocidib 0.01 | Tubastatin A 0.074 | defactinib 0.066 | encorafenib 0.13 | [2] -0.031 | alisertib 0.003 | gefitinib 0.053 | crizotinib -0.015 | [3] 0.116 | gandotinib 0.072 | tozasertib 0.131 | doramapimod -0.136 | bafetinib 0.177 | [4] -0.099

RNF170 (UniProt Q96K19)
inactive: alvocidib 0.371 | [5] -0.137 | defactinib 0.027 | [1] -0.067 | alisertib 0.055 | [6] 0.07 | gefitinib 0.037 | lapatinib -0.011 | pictilisib -0.332 | [3] -0.042 | duvelisib -0.229 | gandotinib -0.198 | bafetinib 0.024
active: [4] 1.2

RNF24 isoform 2 (UniProt Q9Y225)
Sequence of UniProt Q9Y225 (Q9Y225 whole entry, looked up): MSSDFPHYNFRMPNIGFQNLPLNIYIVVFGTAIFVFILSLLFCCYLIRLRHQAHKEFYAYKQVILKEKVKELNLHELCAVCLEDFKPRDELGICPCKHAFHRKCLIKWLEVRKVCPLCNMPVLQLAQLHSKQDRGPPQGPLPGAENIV
inactive: alvocidib 0.079 | [5] 0.003 | alisertib -0.113 | gefitinib -0.108 | pictilisib -0.089 | crizotinib -0.074 | [3] -0.173 | gandotinib 0.117 | doramapimod -0.093 | bafetinib -0.477 | [4] 0.028

RMI2 (UniProt Q96E14)
Sequence of UniProt Q96E14 (Q96E14 whole entry, looked up): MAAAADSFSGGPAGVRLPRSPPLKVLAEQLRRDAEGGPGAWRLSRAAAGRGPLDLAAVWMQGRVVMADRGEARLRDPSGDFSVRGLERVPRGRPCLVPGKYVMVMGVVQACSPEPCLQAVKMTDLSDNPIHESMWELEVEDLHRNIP
inactive: Tubastatin A -0.146 | [5] -0.074 | defactinib 0.265 | [1] 0.007 | encorafenib -0.054 | [2] -0.021 | crizotinib 0.005 | duvelisib 0.013 | tozasertib -0.068 | doramapimod -0.012

RAD54L2 (UniProt Q9Y4B4)
inactive: alvocidib 0.007 | [5] -0.065 | defactinib -0.013 | [1] 0.093 | encorafenib 0.102 | [2] 0.153 | alisertib 0.141 | [6] -0.088 | gefitinib 0.045 | lapatinib -0.209 | pictilisib -0.018 | crizotinib -0.037 | [3] -0.174 | duvelisib 0.026 | gandotinib -0.163 | tozasertib -0.166 | doramapimod -0.02 | bafetinib -0.095 | [4] 0.067

RHBDD1 (UniProt Q8TEB9)
inactive: alvocidib -0.018 | defactinib 0.024 | encorafenib 0.063 | [2] 0.054 | [6] 0.02 | lapatinib 0.06 | pictilisib -0.216 | [3] 0.036 | gandotinib -0.118 | tozasertib -0.071 | bafetinib -0.133 | [4] -0.028

RBBP7 (UniProt Q16576)
Sequence of UniProt Q16576 (Q16576 whole entry, looked up): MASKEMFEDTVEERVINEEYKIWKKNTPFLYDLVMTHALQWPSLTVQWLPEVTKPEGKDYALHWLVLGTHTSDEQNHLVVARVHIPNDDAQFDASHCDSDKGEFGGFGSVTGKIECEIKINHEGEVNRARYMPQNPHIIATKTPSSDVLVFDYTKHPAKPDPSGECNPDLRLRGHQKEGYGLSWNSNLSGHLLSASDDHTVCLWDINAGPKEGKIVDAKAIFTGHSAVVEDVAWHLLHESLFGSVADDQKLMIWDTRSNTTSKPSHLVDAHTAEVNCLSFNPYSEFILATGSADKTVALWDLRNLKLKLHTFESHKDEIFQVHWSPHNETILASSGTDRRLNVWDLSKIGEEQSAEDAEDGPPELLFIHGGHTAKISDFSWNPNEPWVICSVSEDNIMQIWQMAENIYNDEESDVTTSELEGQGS
inactive: Tubastatin A -0.005 | [5] 0.006 | defactinib -0.018 | [1] -0.125 | encorafenib 0.032 | [2] -0.021 | alisertib 0.014 | [6] -0.003 | gefitinib 0.006 | lapatinib 0.001 | pictilisib 0.007 | crizotinib 0.026 | duvelisib 0.02 | tozasertib 0.073 | doramapimod -0.036 | bafetinib -0.072

SEC16A isoform 3 (UniProt O15027)
inactive: Tubastatin A -0.008 | [1] 0.023 | duvelisib 0.024

RPS6KA3 (UniProt P51812)
Sequence of UniProt P51812 (P51812 whole entry, looked up): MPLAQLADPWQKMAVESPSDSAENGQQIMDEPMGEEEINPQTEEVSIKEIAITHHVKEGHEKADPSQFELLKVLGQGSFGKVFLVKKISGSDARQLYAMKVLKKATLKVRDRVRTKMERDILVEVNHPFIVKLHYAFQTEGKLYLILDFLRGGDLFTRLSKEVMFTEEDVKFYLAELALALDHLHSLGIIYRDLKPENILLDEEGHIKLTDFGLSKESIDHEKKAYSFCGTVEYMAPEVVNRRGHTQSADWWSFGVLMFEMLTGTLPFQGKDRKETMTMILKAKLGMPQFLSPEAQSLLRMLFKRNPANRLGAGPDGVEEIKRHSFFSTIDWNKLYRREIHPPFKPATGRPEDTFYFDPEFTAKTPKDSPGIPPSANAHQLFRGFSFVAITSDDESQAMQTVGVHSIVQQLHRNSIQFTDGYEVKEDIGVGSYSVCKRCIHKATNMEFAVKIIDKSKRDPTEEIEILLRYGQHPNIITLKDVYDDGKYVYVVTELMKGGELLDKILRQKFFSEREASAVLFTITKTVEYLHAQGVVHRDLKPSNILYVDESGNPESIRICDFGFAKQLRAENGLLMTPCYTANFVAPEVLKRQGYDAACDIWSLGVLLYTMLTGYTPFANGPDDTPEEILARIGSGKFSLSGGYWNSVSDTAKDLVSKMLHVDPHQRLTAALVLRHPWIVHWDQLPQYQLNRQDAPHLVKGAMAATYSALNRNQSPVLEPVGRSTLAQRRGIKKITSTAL
inactive: alvocidib 0.306 | Tubastatin A -0.151 | [1] -0.017 | encorafenib -0.107 | [2] 0.056 | [6] 0.049 | gefitinib -0.025 | lapatinib -0.089 | pictilisib 0.223 | crizotinib -0.012 | [3] -0.037 | duvelisib -0.016 | gandotinib 0.156 | tozasertib 0.363 | doramapimod -0.057 | bafetinib -0.077 | [4] -0.083
active: defactinib 0.433

SERAC1 (UniProt Q96JX3)
inactive: alvocidib 0.048 | [5] -0.024 | [1] 0.149 | encorafenib -0.051 | [2] -0.003 | alisertib -0.412 | gefitinib -0.165 | pictilisib -0.018 | [3] -0.074 | duvelisib 0.145 | gandotinib 0.052 | tozasertib -0.089 | bafetinib -0.276 | [4] 0.127

RAB5IF isoform 5 (UniProt Q9BUV8)
active: [3] 0.753
inactive: alvocidib 0.249 | [5] 0 | defactinib -0.032 | [1] -0.011 | encorafenib 0.04 | [2] -0.125 | alisertib 0.15 | [6] -0.011 | gefitinib 0.131 | lapatinib -0.043 | pictilisib -0.122 | duvelisib -0.071 | gandotinib -0.234 | tozasertib 0 | bafetinib 0.221 | [4] -0.357

RNASEH2B, A0A1B0GUE7
inactive: alisertib 0.04 | [6] 0.039 | gefitinib -0.028 | lapatinib -0.128

RNF17 (UniProt Q9BXT8)
inactive: alvocidib -0.006 | Tubastatin A 0.079 | [5] 0.096 | [1] -0.183 | encorafenib 0.061 | [2] -0.032 | [6] -0.057 | lapatinib -0.02 | pictilisib 0.031 | crizotinib 0.105 | [3] 0.08 | duvelisib -0.071 | gandotinib 0.028 | tozasertib 0.119 | doramapimod 0.006 | bafetinib -0.285 | [4] -0.257

RNPC3 (UniProt Q96LT9)
inactive: alvocidib 0.012 | Tubastatin A -0.099 | [5] -0.047 | [1] 0.082 | alisertib 0.118 | [6] 0.056 | gefitinib -0.08 | lapatinib -0.018 | crizotinib -0.043 | [3] 0.036 | duvelisib 0.072 | gandotinib 0.016 | doramapimod -0.115 | [4] -0.115

SELENOK (UniProt Q9Y6D0)
Sequence of UniProt Q9Y6D0 (Q9Y6D0 whole entry, looked up): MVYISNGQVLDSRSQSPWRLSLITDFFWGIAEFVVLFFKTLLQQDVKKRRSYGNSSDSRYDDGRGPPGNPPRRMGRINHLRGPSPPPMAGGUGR
active: [3] -0.543 | gandotinib 0.52 | [4] 0.542
inactive: alvocidib -0.169 | defactinib 0.123 | [1] -0.001 | alisertib -0.018 | [6] -0.025 | gefitinib 0.006 | lapatinib -0.065 | pictilisib -0.048 | duvelisib 0.082 | bafetinib -0.027

RBM45 (UniProt Q8IUH3)
Sequence of UniProt Q8IUH3 (Q8IUH3 whole entry, looked up): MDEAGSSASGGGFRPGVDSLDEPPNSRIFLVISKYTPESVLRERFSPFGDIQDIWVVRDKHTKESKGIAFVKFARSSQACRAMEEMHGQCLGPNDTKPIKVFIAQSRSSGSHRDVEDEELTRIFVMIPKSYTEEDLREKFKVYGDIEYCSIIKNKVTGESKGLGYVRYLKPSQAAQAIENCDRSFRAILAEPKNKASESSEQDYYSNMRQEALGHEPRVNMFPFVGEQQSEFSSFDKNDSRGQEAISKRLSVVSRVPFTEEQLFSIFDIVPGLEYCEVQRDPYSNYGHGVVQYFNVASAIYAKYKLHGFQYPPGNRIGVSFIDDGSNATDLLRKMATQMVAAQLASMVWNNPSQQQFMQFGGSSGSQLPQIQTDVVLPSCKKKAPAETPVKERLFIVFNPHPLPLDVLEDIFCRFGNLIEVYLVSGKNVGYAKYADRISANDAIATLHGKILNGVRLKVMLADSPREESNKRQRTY
inactive: alvocidib 0.013 | alisertib -0.136 | [6] 0.055 | gefitinib -0.03 | lapatinib -0.12 | crizotinib -0.094 | [3] 0.184 | gandotinib -0.1 | doramapimod 0.014 | [4] 0.077

RXRA (UniProt P19793)
Sequence of UniProt P19793 (P19793 whole entry, looked up): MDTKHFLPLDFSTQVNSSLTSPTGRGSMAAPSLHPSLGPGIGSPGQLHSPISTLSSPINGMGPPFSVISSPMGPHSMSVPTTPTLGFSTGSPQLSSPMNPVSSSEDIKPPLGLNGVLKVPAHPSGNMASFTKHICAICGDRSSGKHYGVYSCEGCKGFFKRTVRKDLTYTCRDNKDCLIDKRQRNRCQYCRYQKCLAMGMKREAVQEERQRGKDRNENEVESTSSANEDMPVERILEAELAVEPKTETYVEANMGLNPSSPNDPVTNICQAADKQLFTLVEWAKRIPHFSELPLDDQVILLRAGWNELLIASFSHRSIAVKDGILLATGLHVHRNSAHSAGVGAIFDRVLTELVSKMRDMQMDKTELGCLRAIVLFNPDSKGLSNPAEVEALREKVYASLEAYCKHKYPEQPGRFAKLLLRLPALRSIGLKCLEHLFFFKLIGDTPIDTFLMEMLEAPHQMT
inactive: alvocidib -0.019 | Tubastatin A 0.138 | [5] -0.06 | [1] 0.072 | alisertib -0.117 | [6] 0.018 | gefitinib 0.043 | lapatinib -0.045 | crizotinib -0.062 | [3] -0.041 | duvelisib 0 | gandotinib -0.047 | doramapimod 0.019 | [4] 0.126

ROBO2 isoform 3 (UniProt Q9HCK4)
inactive: Tubastatin A -0.009 | [5] 0.03 | [6] 0.009 | lapatinib 0.02 | crizotinib -0.039 | doramapimod 0.019

RYR1 (UniProt P21817)
inactive: alvocidib 0.015 | Tubastatin A 0.097 | [5] 0.064 | [1] 0.16 | encorafenib -0.024 | [2] -0.087 | [6] 0.02 | lapatinib 0.028 | pictilisib -0.048 | crizotinib -0.229 | [3] -0.017 | duvelisib -0.032 | gandotinib -0.027 | tozasertib 0.04 | doramapimod 0.112 | bafetinib -0.13 | [4] 0.016

RFNG (UniProt Q9Y644)
inactive: alisertib -0.003 | gefitinib 0.424

QSER1, A0A3B3IRW6
inactive: Tubastatin A -0.122 | [5] 0.014 | defactinib 0.019 | [1] -0.035 | encorafenib 0.059 | [2] 0.183 | alisertib 0.025 | [6] -0.004 | gefitinib -0.021 | lapatinib -0.04 | crizotinib -0.072 | duvelisib 0.005 | tozasertib -0.033 | doramapimod 0

RBBP7 (UniProt C9J7L0)
inactive: alisertib 0.089 | gefitinib -0.058

RLIM (UniProt Q9NVW2)
inactive: pictilisib -0.053 | crizotinib -0.323 | doramapimod -0.044 | bafetinib -0.193

RNASEH1 (UniProt O60930)
Sequence of UniProt O60930 (O60930 whole entry, looked up): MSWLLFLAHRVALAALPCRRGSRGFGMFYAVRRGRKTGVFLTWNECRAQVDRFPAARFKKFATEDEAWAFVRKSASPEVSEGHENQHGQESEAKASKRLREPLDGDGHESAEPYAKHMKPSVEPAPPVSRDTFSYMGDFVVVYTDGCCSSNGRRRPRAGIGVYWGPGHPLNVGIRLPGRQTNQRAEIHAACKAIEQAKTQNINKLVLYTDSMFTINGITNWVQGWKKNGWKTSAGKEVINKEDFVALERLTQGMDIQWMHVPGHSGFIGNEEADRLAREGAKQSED
inactive: alvocidib 0.024 | [3] -0.014 | gandotinib -0.174 | [4] 0.274

SEC16A isoform 2 (UniProt O15027)
inactive: Tubastatin A 0.023
